# Data taken from PubChem BioAssay (NCI).
# The panel holds about 83,000 compounds, 20% with a hit somewhere; the sample as a whole holds those more often.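 The test compound was applied at a single concentration to cells in 96-well plates for 48 hours, and percent growth was recorded.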 Unmarked numbers belong to inactive results. Calls of active or inactive are those of the source. Rule for the calls: active = growth percent below 10; inactive = the rest.
# Experiments:
# Assay in all cases: NCI-60 one-dose screen, 48 h (100 = growth as untreated, 0 = no growth, -100 = all killed)
# SR leukemia = settings: 10 µM unless noted
# RPMI-8226 leukemia = settings: 10 µM unless noted
# OVCAR-8 ovarian = settings: 10 µM unless noted
# OVCAR-5 ovarian = settings: 10 µM unless noted
# OVCAR-4 ovarian = settings: 10 µM
# SK-OV-3 ovarian = settings: 10 µM unless noted
# IGROV1 ovarian = settings: 10 µM unless noted
# OVCAR-3 ovarian = settings: 10 µM unless noted
# HS 578T breast = settings: 10 µM unless noted
# NCI/ADR-RES ovarian = settings: 10 µM unless noted
# T-47D breast = settings: 10 µM unless noted
# BT-549 breast = settings: 10 µM unless noted
# SW-620 colon = settings: 10 µM unless noted
# MCF7 breast = settings: 10 µM unless noted
# HCT-116 colon = settings: 10 µM unless noted
# HCC-2998 colon = settings: 10 µM unless noted
# KM12 colon = settings: 10 µM unless noted
# MDA-MB-435 melanoma = settings: 10 µM unless noted
Compound,growth (SR leukemia),growth (RPMI-8226 leukemia),growth (OVCAR-8 ovarian),growth (OVCAR-5 ovarian),growth (OVCAR-4 ovarian),growth (SK-OV-3 ovarian),growth (IGROV1 ovarian),growth (OVCAR-3 ovarian),growth (HS 578T breast),growth (NCI/ADR-RES ovarian),growth (T-47D breast),growth (BT-549 breast),growth (SW-620 colon),growth (MCF7 breast),growth (HCT-116 colon),growth (HCC-2998 colon),growth (KM12 colon),growth (MDA-MB-435 melanoma)
COc1cc2c(=O)[nH]c3cc([N+](=O)[O-])ccc3c2cc1[N+](=O)[O-],32.2%,57.2%,45.9%,74.1%,54.1%,77.4%,41.5%,63.7%,66.6%,48.7%,49.1%,50.4%,35.5%,16.5%,21.5%,62.8%,53.3%,–
c1ccc(-c2n[nH]c(-c3ccccn3)n2)nc1,127%,104%,107%,100%,103%,108%,116%,144%,139%,90.4%,95.8%,–,117%,93.5%,110%,108%,128%,106%
CCOc1ccc(/C=C(\C#N)c2cc3ccccc3[nH]2)cc1,18.2%,79.7%,65.4%,76.5%,82.5%,67.8%,56%,41.9%,66.4%,26.1%,39.7%,–,24.6%,24.7%,37.1%,72.5%,22.5%,-28.8% (active)
CCOC(=O)c1c[nH]n2c(=S)ncnc12,107%,107%,104%,103%,101%,103%,121%,99.5%,118%,99.1%,98.7%,108%,112%,96.3%,101%,112%,99.9%,–
CC(C)C1=NOC(=O)C1=Cc1cn(-c2ccco2)nc1-c1ccccc1,-2.02% (active),6.57% (active),80.5%,114%,94.6%,102%,90.2%,90.6%,96.1%,98%,49%,116%,84%,–,58.2%,101%,85.2%,91.9%
Oc1ccc(N=Nc2nccs2)c(O)c1,8.21% (active),20.1%,36.4%,87.5%,25.9%,78.2%,42.9%,-1.86% (active),80.2%,12.4%,58.1%,–,41.3%,57.1%,5.98% (active),73.4%,51.7%,64.4%
Nc1ccc2c(c1)Cc1cc(NC(=O)C(F)(F)F)ccc1-2,101%,88.3%,102%,114%,109%,89.8%,114%,99.5%,119%,104%,81.8%,–,105%,60.1%,108%,105%,97.7%,102%
COc1ccc2c(c1)C(C)Cc1c(ncnc1-n1cnc3ccccc31)N2C (stereo unspecified),11.8%,26.5%,17.8%,48.7%,70%,14.5%,50.7%,6% (active),31.6%,11.3%,56.9%,–,23.8%,18.6%,10.3%,25.4%,17.8%,0.335% (active)
O=C(O)c1cn(C2CC2)c2cc(N3CCN(Cc4cc(Cl)ccc4O)CC3)c(F)cc2c1=O,0.849% (active),41.8%,58.2%,89.4%,72.3%,71%,44.8%,81.2%,74.1%,72.7%,67.4%,–,83.6%,54.6%,72.3%,82.4%,62.5%,74.2%
CCn1cc(-c2ccnc(NCCNS(=O)(=O)c3cccc4ccccc34)c2)c(-c2cccc(O)c2)n1,74.9%,74%,101%,123%,99.9%,106%,91.5%,100%,95.3%,102%,85.9%,109%,118%,–,87.3%,122%,99.1%,96.1%
CC(C)C1=NOC(=O)C1=Cc1cn(-c2ccccc2)nc1-c1ccccc1,-26.9% (active),-16.2% (active),59.8%,102%,95.4%,112%,67.5%,88.4%,64%,94.6%,76.2%,114%,60.1%,–,28.9%,91.8%,79.5%,73.2%
O=C1NC(=O)C(Cc2ccc(OCc3ccc(-c4cc(F)c(F)c(F)c4)cc3)cc2)S1 (stereo unspecified),83.8%,69%,90.2%,93.4%,68.7%,87.5%,69.3%,88.3%,83.5%,82.1%,57.6%,–,95.2%,83.9%,83.9%,97.3%,81.9%,99%
O=C(Nc1ccc(Nc2ccncc2)cc1)c1ccc([N+](=O)[O-])cc1,-45.3% (active),22.8%,61%,101%,67.3%,88.6%,85.4%,60.4%,95.4%,92%,29.7%,–,30.5%,51.6%,27.3%,66.7%,79.5%,79.5%
O=C(O)CC1CCCCC1c1ccccc1 (stereo unspecified),98.5%,104%,106%,102%,109%,104%,108%,118%,83%,114%,104%,96%,111%,–,98.4%,106%,110%,115%
Cn1cc(-c2noc(-c3cn(C)c4ncccc34)n2)c2cc(Cl)ccc21,82.2%,96.6%,96%,79.7%,98.3%,89%,99.8%,109%,111%,89.8%,54.2%,–,89%,62.1%,94.1%,99.8%,103%,87%
COc1ccc(-c2cc(-c3ccc(Cl)cc3)nc(SCCCCCCC(=O)NO)n2)cc1,4.61% (active),26.5%,21.1%,34.1%,56.5%,20.1%,11.1%,39%,55.5%,2.26% (active),-2.44% (active),–,25.5%,22.1%,14.9%,59.8%,45.9%,39.2%
CCn1cc(-c2ccnc(NCCNS(=O)(=O)c3ccc(Br)cc3)c2)c(-c2cccc(OC)c2)n1,42.2%,25%,63.5%,97.6%,55.3%,76.6%,60.8%,78.3%,78.5%,73.9%,16.3%,99.7%,81.7%,–,51.6%,111%,82.8%,83.7%
COc1ccc(-c2cc(-c3ccc(OC)c(OC)c3)nc(SCCCCCC(=O)NO)n2)cc1,-1.05% (active),29.4%,37.7%,52.4%,76.8%,46.6%,61.6%,64.8%,44.7%,101%,-1.6% (active),–,32.8%,54.4%,14.6%,86.7%,63.9%,40.7%
